High-throughput results (PubChem BioAssay)
The list is not random: actives were taken first. Their share in the collection is about 3.5%.
GPR151 ag – activators of human GPR151 | PathHunter beta-arrestin GPR151 cells, luminescence | activation, % at 11.2 µM | 1% of 650,000 active | AID 1508602; in the data active = activation above about 4.9%;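 also: 0% = median of compound wells and 100% = cells with positive control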
FBW7 activator – human FBW7 E3 ligase activation, primary screen. AlphaScreen FBW7–phospho-cyclin E peptide binding, activator screen. normalized activity (activation), % at 26.1 µM. Q969H0. AID 1259310. 0.13% of 650,000 active; in the data active = normalized activity above about 1.9%;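 also: purified mutant Fbw7 with reduced substrate affinity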
Target sequence (Q969H0 whole entry, looked up): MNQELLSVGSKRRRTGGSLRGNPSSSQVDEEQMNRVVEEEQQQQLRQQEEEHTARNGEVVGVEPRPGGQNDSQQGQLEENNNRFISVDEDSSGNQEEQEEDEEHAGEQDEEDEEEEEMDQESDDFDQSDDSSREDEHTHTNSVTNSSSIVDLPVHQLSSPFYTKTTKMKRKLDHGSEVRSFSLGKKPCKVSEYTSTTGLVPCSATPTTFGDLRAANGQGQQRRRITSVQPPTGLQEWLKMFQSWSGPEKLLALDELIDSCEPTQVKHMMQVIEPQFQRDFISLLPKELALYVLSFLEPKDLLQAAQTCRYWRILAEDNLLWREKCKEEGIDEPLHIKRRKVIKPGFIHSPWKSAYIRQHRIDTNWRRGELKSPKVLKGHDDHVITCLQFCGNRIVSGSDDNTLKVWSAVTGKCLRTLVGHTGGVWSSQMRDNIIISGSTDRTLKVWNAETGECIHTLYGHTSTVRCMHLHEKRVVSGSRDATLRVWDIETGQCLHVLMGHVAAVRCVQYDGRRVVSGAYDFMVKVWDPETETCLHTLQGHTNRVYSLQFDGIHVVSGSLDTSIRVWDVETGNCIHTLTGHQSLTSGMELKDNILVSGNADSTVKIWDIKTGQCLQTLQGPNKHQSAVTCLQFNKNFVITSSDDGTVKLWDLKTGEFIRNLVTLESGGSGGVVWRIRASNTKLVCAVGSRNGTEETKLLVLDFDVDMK
MITF primary – blocks human microphthalmia-associated transcription factor; O75030; AlphaScreen MITF homodimerization, bead proximity signal; inhibition, % at 2.6 µM; 0.91% of 650,000 active; AID 1259374; in the data active = inhibition above about 50%;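 also: 0% = vehicle wells with protein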
TEAD-YAP block – TEAD-YAP interaction inhibition; HEK-TIYL cells, TEAD-Gal4/YAP UAS-luciferase luminescence; inhibition, % at 9.12 µM; 1.4% of 640,000 active; in the data active = inhibition above about 32%;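 also: 0% = median of test compound wells and 100% = reference inhibitor wells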
Numbers without * were called inactive.

SMILES | GPR151 ag | FBW7 activator | MITF primary | TEAD-YAP block
Cc1ccc(N2C(=O)N(CC(=O)Nc3ccccc3C(F)(F)F)C(=O)C2C)cc1 (stereo unspecified) | 2 | 0 | -3 | -4
CC(=O)Nc1ccc(Nc2cc(C)nc(Nc3ccccc3)n2)cc1 | 0 | 0 | 6 | -17
CC(=O)Nc1ccc(NC2=C(N3CCOCC3)C(=O)c3ccccc3C2=O)cc1 | -1 | 0 | 11 | -5
Cc1ccc(C#N)c(SCc2nnc(-c3ccc(Cl)cc3)o2)n1 | 0 | 0 | 15 | 68*
O=C(O)c1ccc(N=c2oc3cc(O)ccc3cc2C(=O)Nc2ccccc2)cc1 | -8 | 0 | 8 | -8
CS(=O)(=O)N(CC(O)Cn1c2ccccc2c2ccccc21)c1ccc(F)cc1 (stereo unspecified) | 4 | 0 | 6 | 0
Cc1ccc(Nc2c(Cl)c(Cl)nc(Cl)c2C(F)(F)F)cc1 | 0 | 0 | 13 | 67*
COc1cccc(-c2noc(/C=C/c3ccc(OC)c(OC)c3)n2)c1 | 1 | 0 | 14 | -23
COc1ccc2oc(=O)cc(CN3CCCCC3)c2c1 | 0 | 0 | 10 | 5
CCOC(=O)C1=C(C)NC(SCC(N)=O)=C(C#N)C1c1cccc([N+](=O)[O-])c1 (stereo unspecified) | 0 | 0 | 5 | 49*
COC(=O)c1ccccc1NC(=O)CSc1nnc(NC2CCCCC2)s1 | 0 | 0 | 10 | 40*
CC(C)C(CO)Nc1nccn2c(-c3cccc(NS(C)(=O)=O)c3)cnc12 (stereo unspecified) | -1 | -1 | -8 | 55*
CCNc1nc(NCCc2ccc(O)cc2)c2ncn(-c3ccsc3)c2n1 | 0 | 0 | 10 | 17
NC1=NN=C(c2ccc3c(c2)OCCO3)CS1 | 0 | 0 | 1 | -13
O=C(Nc1ccc2c3c(cccc13)CC2)c1cc(I)ccc1Cl | -1 | 0 | -13 | 17
O=C(O)c1cc(S(=O)(=O)N2CCN(c3ccccn3)CC2)c(Cl)cc1Cl | -1 | 0 | 3 | -7
CCCOc1ccc(C2NC(=O)NC(C)=C2C(=O)OCc2ccc3c(c2)OCO3)cc1 (stereo unspecified) | 2 | 0 | -11 | 55*
O=C(O)c1c(-c2ccccc2)oc2ccc(O)cc12 | 0 | -1 | -2 | -3
Cc1cc(C)cc(NCc2ccccn2)c1 | 0 | 0 | 17 | 7
CN1C(=O)c2ccccc2C(C(=O)NC2CCCCCC2)C1c1cccs1 (stereo unspecified) | 0 | 0 | 11 | -14
COc1ccc(S(=O)(=O)Nc2ccc3c(c2)OCCO3)cc1Br | 0 | 0 | -3 | 0
O=C(Nc1ccc(F)c(F)c1)c1ccc(F)c(S(=O)(=O)NCc2ccco2)c1 | 0 | 1 | 3 | 38*
Cc1c(=O)n(OCc2cccc(F)c2)c2ccccc2[n+]1[O-] | 1 | 0 | 2 | 1
CCN=C1NN=C(c2ccc(C)cc2)CS1 | 1 | 0 | 8 | 73*
O=C1OCC2=C1C(c1ccc(F)cc1)c1cc3c(cc1N2)OCO3 (stereo unspecified) | 0 | 0 | -2 | 50*
SMILES | GPR151 ag | FBW7 activator | MITF primary | TEAD-YAP block
Cc1ccc(NC(=O)Cc2cccs2)c(Br)c1 | 0 | 0 | 17 | -15
CCc1ccc2oc(-c3cccc(NC(=S)NC(=O)c4cc5ccccc5o4)c3)nc2c1 | 1 | 0 | 6 | -21
COc1cc(/C=C(/C#N)C(=O)Nc2ccc(O)cc2)ccc1O | 1 | 0 | 17 | 47*
O=C(Nc1c2c(nn1-c1ccccc1)CSC2)c1ccco1 | -1 | 1 | 5 | 1
CCCCn1c(=O)c2c(nc3n(Cc4ccc(OC)cc4)c(C)cn23)n(C)c1=O | 0 | 1 | 11 | 3
O=C(Nc1ccc(Nc2ccccc2)cc1)c1ccc(C(=O)c2ccccc2)o1 | 3 | 0 | 9 | 43*
CC1(C)CC(=O)C2=C(C1)Nc1ccc3ncccc3c1C2c1cn[nH]c1-c1ccc(F)cc1 (stereo unspecified) | -1 | 0 | -2 | 35*
COc1cccc(-c2cc(=O)c3cc(OC)ccc3o2)c1 | -10 | 0 | 8 | 70*
COc1cccc(C(=O)/C=C/Nc2cccc(O)c2)c1 | -9 | 1 | 17 | 97*
Cc1cc(C)c(NC(=O)c2ccc(=O)[nH]c2)c(Cl)c1 | 2 | 0 | 7 | 0
CCN1CCN(Cc2ccc3cccnc3c2O)CC1 | 3 | -1 | 94* | 29
OCCC1CCCCN1c1ccnc2c(-c3cccc(Cl)c3)cnn12 (stereo unspecified) | 0 | 0 | -7 | 90*
CCC(=O)Nc1ccc2oc(-c3cccc(Br)c3)nc2c1 | -3 | 0 | -19 | 57*
CC1=C(C(=O)Nc2cccc(F)c2)C(c2cccs2)C2=C(CC(C)(C)CC2=O)N1 (stereo unspecified) | 1 | 0 | -8 | 58*
Nc1nc2cc3c(cc2s1)OCCO3 | -2 | 0 | 6 | 37*
NC1=NC(=O)/C(=C\c2ccc([N+](=O)[O-])o2)S1 | 1 | 0 | 80* | 1
CN=c1scc(-c2cccc(Br)c2)n1/N=C/c1ccncc1 | 2 | 0 | 25 | -62
CCS(=O)(=O)c1ncc(Cl)c(C(=O)Nc2cccc(Cl)c2)n1 | -2 | 0 | 6 | 95*
COc1cccc(OC)c1C(=O)Nc1cc(C(=O)O)cc(C(=O)O)c1 | 2 | 0 | -5 | 11
CN(C1=C(Cl)C(=O)N(c2cccc(Cl)c2)C1=O)c1ccccc1 | 1 | 0 | 19 | 33*
Cc1ccc(C)n1CCCC(=O)Nc1ccc2c(c1)OCCO2 | 1 | 0 | -1 | 59*
COc1ccc(CN2CCN(CCCc3ccccc3)C(CCO)C2)c(O)c1 (stereo unspecified) | 0 | 1 | 4 | 6
O=S(=O)(c1ccc(Cl)s1)N1CCc2ccccc2C1 | 5 | 0 | 3 | 41*
CCOC(=O)CSc1nnc(Cc2ccc(OC)cc2)o1 | 0 | 0 | 6 | 7
Oc1c(C(Nc2ccc(Cl)cc2)c2ccccn2)ccc2cccnc12 (stereo unspecified) | 0 | -2 | 69* | 16
c1ccc(-c2cn3nc4c(nc3n2)CCCC4)cc1 | -9 | 0 | 3 | 85*
CCN(CC)C(=O)C1CCCN(c2nc(C)cc(NCc3cccc(C(F)(F)F)c3)n2)C1 (stereo unspecified) | -2 | 0 | 3 | 35*
COc1ccc(CN2CCN(C(=O)c3ccccc3OC)CC2)cc1OCc1ccccc1 | -2 | 0 | 41 | 2
